Screens (PubChem)
The list is not random: actives were taken first. Their share in the collection is about 8.2%.
ELG1 DNA repair: ELG1-dependent DNA repair inhibition | Potency, µM (titrated, usually from 46.1 µM), for inactives: at the top dose activity change, negative = inhibition, hits mostly inhibitors | HEK293T ELG1-luciferase reporter, luminescence, 16 h; DNA damage induced by 5-fluorouridine | AID 504467 | 330,000 tested, 2.3% active; further: on the % scale 0 is the no-effect control and ±100 the full control effect; nearly all actives have a fitted effect of over 55% in size
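Quantitative HTS, concentration-response format. 2,000 cells/well co-treated with 5-fluorouridine and compound, 16 hr in 5% CO2 at 37 °C; ONE-Glo luminescence read after 30 min.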
SW480 rerep: inducers of DNA re-replication in SW480 colon cancer cells. SW480 DNA re-replication, Hoechst DNA content imaging, 48 h. Potency, µM (highest dose often 46.1 µM), for inactives: at the highest dose re-replication activation, most hits filed as activators. 340,000 tested, 1.8% active. AID 624297; further: % of control where 0% means no effect; nearly all actives have a fitted effect of over 55% in size
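Compounds, transferred as 23 nL by pin tool, were incubated with cells for 48 hr; DNA content per nucleus was then quantified by Hoechst staining and fluorescence plate imaging.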
KB-V1 MDR tox: KB-V1 MDR subline cytotoxicity. KB-V1 MDR cells viability, CellTiter-Glo, 72 h. Potency, µM (highest dose often 46.1 µM), hits mostly cytotoxic. 400,000 tested, 3.4% active; further: on the % scale 0 is the no-effect control and ±100 the full control effect; nearly all actives have a fitted effect of over 60% in size
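Readout: CellTiter-Glo luminescence, 10 min after addition. Cells: KB-V1 MDR subline, 72 h at 37 degrees C with compound. Analysis: corrected, normalized data fitted to concentration-effect curves.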
MCF10A rereplic: induces DNA re-replication in MCF 10a normal breast cells; MCF 10A DNA re-replication, Hoechst nuclear intensity, 48 h; Potency, µM (titrated, usually from 46.1 µM), inactives show at the highest dose activity, positive = re-replication, usual class: activators; 350,000 tested, 2.9% active; AID 624296; further: % of control where 0% means no effect; nearly all actives have a fitted effect of over 50% in size
KB-3-1 tox: KB-3-1 parental cell cytotoxicity; AID 1347075; Potency, µM (highest dose often 46.1 µM), usual class: cytotoxic; KB-3-1 viability, CellTiter-Glo ATP luminescence, 72 h; 400,000 tested, 1.4% active; further: on the % scale 0 is the no-effect control and ±100 the full control effect; nearly all actives have a fitted effect of over 60% in size
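Parental KB-3-1 adenocarcinoma cells in phenol-red-free DMEM with 10% FBS were pin-treated with compounds at several concentrations, incubated 72 h at 37 °C, and viability read by CellTiter-Glo luminescence; concentration-effect curves were fitted after normalization.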
Starred values were filed as active, the others as inactive; i = inactive; ? = inconclusive; · = no result given. The call rests on the fitted dose curve; in most records, active means well fitted curve in the direction sought with a large enough effect; inconclusive means small, poorly fitted or top-dose-only effect, or another doubt; inactive means no such curve, though single readings can be large; an effect the other way counts as inactive or inconclusive. Potency means the concentration at half of the fitted maximal effect.

SMILES | ELG1 DNA repair | SW480 rerep | KB-V1 MDR tox | MCF10A rereplic | KB-3-1 tox
Cc1sc(NC(=O)c2cc(-c3ccccc3)nc3ccccc23)c(C(N)=O)c1C | 5.8µM* | 2% | ? | -74% | ?
COc1cccc2[nH]c3c(N4CCc5ccccc5C4)ncnc3c12 | 13µM* | -2% | i | ? | i
COC(=O)c1c(C)[nH]c(C(=O)/C=C/c2ccccc2)c1C | ? | -128% | 12µM* | -46% | i
CC(C)C(=O)NNC(=O)CSc1ncnc2c1cnn2-c1ccccc1Cl | ? | 10% | ? | 7% | i
COc1cc(OC)c2c(-c3ccccc3)cc(=O)oc2c1 | -2% | -9% | i | -3% | i
NC(=O)c1nnn(Cc2cc(Cl)c(C(=O)c3ccc(Cl)cc3)c(Cl)c2)c1N | · | · | 8.2µM* | · | ?
COc1ccccc1Cc1nc2ccccc2nc1SCC(=O)NCc1ccc(C)cc1 | · | · | i | · | i
CCN(Cc1ccccc1)C(=O)c1[nH]c2ccc(OC)cc2c1C | -1% | 1% | i | 13% | i
Cc1ccc(-c2nc(NCc3ccco3)c3ccccc3n2)cc1 | 3% | -42% | i | ? | i
CCOC(=O)C(C)Oc1cccc2c(=O)n(CC(=O)NCCc3ccccc3)ccc12 (centres undefined) | 4% | 3% | i | 0% | i
COc1ccc(CCNc2nc3c(c(=O)n(C)c(=O)n3C)n2C)cc1OC | -15% | -3% | 15µM* | 6% | i
OC1CN=C2CCCc3c2n(c2ccc(Cl)cc32)C1 (centres undefined) | -7% | 3% | i | ? | ?
CNC(=O)c1ccc(Nc2nnc(-c3ccc(C)c(S(=O)(=O)NCC4CCCO4)c3)c3ccccc23)cc1 (centres undefined) | ? | 4% | ? | ? | i
Nc1[nH]c(N=NC(=O)c2ccccc2O)c2ccccc12 | ? | ? | 21µM* | ? | ?
CC(C)Oc1ccc(CN2CCC2(C)C(=O)Nc2ccc3c(c2)OCO3)cc1 (centres undefined) | · | · | 18µM* | · | ?
Cc1ccnc(NC(=O)c2cc(-c3ccc(Cl)s3)nc3ccccc23)c1 | ? | -295% | i | ? | i
c1ccc2nc(N3CCCC3)c(N3CCCCC3)nc2c1 | · | 0% | i | 21µM* | i
N#C/C(=C\c1cn(Cc2cccc(F)c2)c2ccccc12)C(=O)NCc1ccco1 | 10% | · | i | 13µM* | i
CCOC(=O)/C(=C\c1ccc(N2CCC(c3ccccc3)=N2)cc1)C(C)=O | · | 1.5µM* | · | 1.5µM* | ·
COC(=O)CNC(c1ccccc1)c1cc(C)ccc1NC(=O)c1cccc(Cl)c1 (centres undefined) | 18µM* | ? | i | ? | i
CC1(C)COC(/C=C/c2cccc([N+](=O)[O-])c2)=N1 | ? | ? | i | 14µM* | ?
CCCCn1c(N)c(N(CCOC)C(=O)CSc2n[nH]c(-c3ccc(OC)cc3)n2)c(=O)[nH]c1=O | 12% | -5% | i | 1% | i
CCOC(=O)C1CCCN(Cc2nc(C3CC3)no2)C1 (centres undefined) | 10% | -23% | i | -15% | i
CCOC(=O)c1cc(S(=O)(=O)Nc2ccc(OC(F)(F)F)cc2)[nH]n1 | · | · | i | · | i
c1ccc2cc(C3OCC4(CCCC4)CO3)ccc2c1 | · | · | i | · | i
SMILES | ELG1 DNA repair | SW480 rerep | KB-V1 MDR tox | MCF10A rereplic | KB-3-1 tox
Cc1nc(Nc2cnc(/C=C/c3cc(C(=O)Nc4cccc(C(F)(F)F)c4)ccc3C)cn2)cc(N2CCNCC2)n1 | ? | 16µM* | ? | 15µM* | ?
COc1cc(OC)c(N2CC(C(=O)Nc3cccc(C(=O)NC4CC4)c3)CC2=O)cc1Cl (centres undefined) | -7% | -335% | i | 4% | i
CC(=O)C[C@@H](O)CC(=O)[C@@H]1OC(=O)[C@H](C)CCCCc2ccccc21 | 17% | ? | i | -30% | i
CN1C(=O)C2(SCC(=O)N2c2ccc(Cl)cc2)c2ccccc21 (centres undefined) | · | · | i | · | i
Cc1cc(C(=O)NCCc2ccc(S(=O)(=O)NC(=O)NN3CCCCCC3)cc2)no1 | · | 2% | · | 12% | ·
Cc1c(C(=O)Nc2cccnc2)oc2ccc(Br)cc12 | ? | ? | 3.3µM* | ? | 8.2µM*
